Laboratory results taken from PubChem BioAssay (EPA / NIEHS).
“And” between values parts separate entries of the source, which are not always exact repeats. Identical values can stand only once. The source made the active and inactive calls. Rule for the calls: active = hit-call score of the fitted dose curve at least 0.9, where 1 is the maximum; inactive = score below 0.9.

read-out: CD40, CD40 (gene 958); assay: BSK_LPS_CD40: BioMAP Diversity Plus: LPS Assay for CD40 Biomarker Activity (AID 2283076); conditions: primary human HUVEC with PBMC; actives raise or lower the signal
Procedure: BSK_LPS is a cell-based, multiplexed-readout assay that uses umbilical vein endothelium and peripheral blood mononuclear cells, a human vascular primary cell co-culture, with measurements taken at 24 hours after chemical dosing in a 96-well plate.BSK_LPS_CD40 is an assay component measured in the BSK_LPS assay. It measures CD40 antibody related to regulation of gene expression using ELISA technology.Data from the assay component BSK_LPS_CD40 was analyzed into 1 assay endpoint. This assay endpoint, BSK_LPS_CD40, was analyzed with bidirectional fitting relative to DMSO as the negative control and baseline of activity. Using a type of binding reporter, gain or loss-of-signal activity can be used to understand changes in the signaling as they relate to the gene CD40. Furthermore, this assay endpoint can be referred to as a primary readout, because this assay has produced multiple assay endpoints where this one serves a signaling function. To generalize the intended target to other relatable targets, this assay endpoint is annotated to the cytokine intended target family, where the subfamily is inflammatory factor.
The levels of cell surface (or secreted, indicated by the prefix "s") biomarker endpoints were measured by ELISA. Overt cytotoxicity to cells in confluent adherent cultures (all systems other than the BT system) was assessed by measuring total protein levels using sulforhodamine B (SRB) staining in parallel cultures at the time of biomarker measurements, indicated as SRB endpoints. For proliferation assays for adherent cell types, individual cell types are cultured at sub-confluence and relative cell numbers quantified by SRB staining at time points optimized for each system (48 h: 3C and CASM3C systems; 72 h: BT and HDF3CGF systems; 96 h: SAg system). SRB was performed by staining cells with 0.1% SRB after fixation with 10% TCA and reading wells at 560 nm.Viability and proliferation of PBMC (T cells) was quantified by Alamar Blue reduction for the SAg and BT systems. For PBMC viability (referred to as PBMC Cytotoxicity within the assay endpoint names), cells were plated (75,000/well in a 96-well plate) and then chemical samples added for 1 h before addition of activators, SEB and TSST-1 (20 ng/mL final concentration each). Cells were incubated for 90 h. Then, Alamar Blue (20 uL/well) (Invitrogen, Cat DAL1100) was added for 6 h, and the plates were read with a fluorescence microplate reader at 546/580 nm (excitation/emission). For PBMC proliferation, cells were plated and activated as above but incubated for only 16 h prior to addition of Alamar Blue. Plates were read after 6 h.

Row | SMILES | outcome | AC50
1 | CC=C(C)C(C)=O | inactive | –
2 | C=CC(=O)OCC(C)OCC(C)OCC(C)OC(=O)C=C (stereo not given) | – | 6.73 µM (active)
3 | C=CC(=O)OCCCCCCCC(C)C | inactive | –
4 | CC=C(C)C=CC=C(C)C | – | 7.42 µM (active)
5 | C=CC(=O)OCCCCCCOC(=O)C=C | – | 7.82 µM (active)
6 | C=CC(=O)NCOCCCC | inactive | –
7 | CC(C)C(=O)OCCc1ccccc1 | inactive | –
8 | CC(C)[N+](C)(CCOC(=O)C1c2ccccc2Oc2ccccc21)C(C)C | inactive | –
9 | CCCC(C)C(=O)OCC (stereo not given) | inactive | –
10 | COc1ccc(C(=O)c2ccccc2)c(O)c1 | inactive | –
11 | C=C(C)C(=O)OCCCCCCCCCCCC | inactive | –
12 | C1CNCCN1 | inactive | –
13 | CCOC(=O)C1=NOC(c2ccccc2)(c2ccccc2)C1 | inactive | –
14 | O=C(O)C(F)(F)C(F)(F)C(F)(F)C(F)(F)C(=O)O | inactive | –
15 | CC/C=C\C/C=C\C/C=C\CCCCCCCC(=O)OC | – | 20 µM (active)
16 | C[N+](C)(C)CCCNS(=O)(=O)C(F)(F)C(F)(F)C(F)(F)C(F)(F)C(F)(F)C(F)(F)C(F)(F)C(F)(F)F | – | 42.8 µM (active) and 25.4 µM (active)
17 | CC1(C)CC(O)CC(C)(C)N1[O] | inactive | –
18 | CC(c1cc(C(C)(C)C)cc(C(C)(C)C)c1O)c1cc(C(C)(C)C)cc(C(C)(C)C)c1O | inactive | –
19 | CC1=CC=C(C(C)C)CC1 | inactive | –
20 | CC/C=C\CCOC(=O)c1ccccc1O | – | 36.2 µM (active)

Row | SMILES | outcome | AC50
21 | COC(OC)(C(=O)c1ccccc1)c1ccccc1 | inactive | –
22 | O=C(Cl)c1c(Cl)c(Cl)c(C(=O)Cl)c(Cl)c1Cl | inactive | –
23 | CCCCCCOC(=O)CCCCC(=O)OCCCCCC | inactive | –
24 | CCCCC1C(=O)N(c2ccccc2)N(c2ccccc2)C1=O | inactive | –
25 | CCCCCCCCCCCC(=O)N(C)CC(=O)O | inactive | –
26 | c1ccc2c(c1)[nH]c1ccccc12 | inactive | –
27 | c1ccc2sc(SSN3CCOCC3)nc2c1 | inactive | –
28 | Oc1ccc(/C=C/c2cc(O)cc(O)c2)cc1 | inactive | –
29 | CCOC(=O)/C=C\C(=O)OCC | inactive | –
30 | CCCCCCCCC(CO)CCCCCC (stereo not given) | inactive | –
31 | Oc1c(Cl)cc(Cl)c(Cl)c1Cl | – | 20 µM (active)
32 | Oc1ccccc1Cc1ccccc1O | inactive | –
33 | C=CCCCCCCCCC=O | inactive | –
34 | Nc1nc(N)nc(-c2ccccc2)n1 | inactive | –
35 | CCOC(=O)C1=NN(c2ccc(Cl)cc2Cl)C(C)(C(=O)OCC)C1 (stereo not given) | inactive | –
36 | Clc1cc(Cl)c(Cl)c(Cl)c1Cl | inactive | –
37 | CC(C)CCCCCOC(=O)CS | inactive | –
38 | CCCCCCCCCCCC(C)=O | – | 31.3 µM (active)
39 | CCN1CN(CC)CN(CC)C1 | inactive | –
40 | CCCCCCC=O | inactive | –
